# The source made the active and inactive calls.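 The calls were made as follows, unless noted: active = compound raises insulin release from rat beta cells at 5 mM glucose, no numeric limit stated; inactive = the rest.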
# Columns and labels:
# [1] = Wnt pathway potentiators raising nuclear beta-catenin – imaging, WNT3A-conditioned medium, mouse C2C12, NPC library, primary screen (AID 1117326; in the data active = nuclear beta-catenin stimulation mostly above about 4.2%, no sharp cut-off; inactive = mostly below about 10%; also: reference of the scale not given here); details: stronger effect = higher value
# [2] = stimulators of insulin release from INS-1E, primary screen, cell-based, 5 mM glucose, NPC library (AID 1117329); details: rat INS-1E insulin secretion, at 10 µM, stronger effect = higher value; also: reference of the scale not given here
# [3] = growth inhibition of GSK3B-pretreated HCT116 cells – cell-based, CellTiter-Glo, 0.2 to 20 µM (AID 1117336;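 active = compounds lowering colon cancer cell viability after pretreatment blocking the GSK3B kinase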); details: HCT116 viability after GSK3B inhibitor, at 20 µM, stronger effect = higher value
# [4] = inhibition of endothelial tube formation, primary screen, imaging, VEGF stimulated, CD31 staining, tube area, NPC library (AID 1117340;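 active = compound that reduces growth-factor-driven endothelial tube area in a mixed cell culture, no cutoff stated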); details: VEGF-stimulated ADSC/ECFC co-culture, at 10 µM, stronger effect = higher value
# [5] = GLP1 release stimulators, primary, NCI-H716, NPC library (AID 1117341;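 active = compound raises GLP1 secretion from the human gut endocrine cells, with no numeric limit stated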; also: reference of the scale not given here); details: NCI-H716 cells, at 10 µM, stronger effect = higher value
# [6] = HCT116 colon cancer cell growth inhibition, primary screen, CellTiter-Glo luminescence, NPC library (AID 1117342;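 active = compounds that lower survival of HCT116 colon cancer cells in the luminescence readout, no numeric limit stated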); details: at 20 µM (top of the series)
# [7] = reduced SW480 viability measured with CellTiter-Glo, NPC library, primary (AID 1117343;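 active = compounds that lower viability of the colon cancer cells in the luminescence readout, with no numeric limit stated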); details: CellTiter-Glo luminescence; at 20 µM (top of the series)
# [8] = NPC library primary testing for decreased DLD-1 cell viability via CellTiter-Glo (AID 1117346;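 active = compounds that lower survival of DLD-1 colon cancer cells in the luminescence readout, no cutoff given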); details: DLD-1 viability, CellTiter-Glo luminescence; at 20 µM (top of the series)
SMILES,nuclear beta-catenin stimulation ([1]; at 10 µM),"nuclear beta-catenin stimulation ([1]; stimulation, at 2 µM)",insulin secretion stimulation [2],viability decrease [3],tube area decrease [4],GLP1 secretion stimulation [5],inhibition of viability [6],viability decrease (inhibition) [7],viability decrease (inhibition) [8]
CC(=O)O[C@H]1C[C@H](O[C@H]2[C@@H](O)C[C@H](O[C@@H]3[C@@H](O)C[C@H](O[C@H]4CC[C@@]5(C)[C@H](CC[C@@H]6[C@H]5C[C@@H](O)[C@]5(C)[C@@H](C7=CC(=O)OC7)CC[C@]65O)C4)O[C@@H]3C)O[C@@H]2C)O[C@H](C)[C@H]1O[C@@H]1O[C@H](CO)[C@@H](O)[C@H](O)[C@@H]1O,1.6% (inactive),0.9%,0.8% (inactive),73.3% (active),108% (active),-0.9% (inactive),46.8% (active),54.2% (active),55.1% (active)
C[C@]12CC[C@H]3[C@@H](CCC4=CC(=O)CC[C@@]43C)[C@@H]1CC[C@@H]2C(=O)O,0.7% (inactive),0.3%,0.2% (inactive),3.5% (inactive),8.1% (inactive),-3.2% (inactive),5.9% (inactive),-1.3% (inactive),2.4% (inactive)
Nc1ccc(N)cc1,-0.1% (inactive),0.8%,-3.1% (inactive),-2.35% (inactive),-29.4% (inactive),4.2% (inactive),51% (active),84.1% (active),-15.2% (inactive)
NCCS[As](SCCN)c1ccc(Nc2nc(N)nc(N)n2)cc1,-1.4% (inactive),-0.4%,0.6% (inactive),-8.2% (inactive),21.9% (inactive),-3.3% (inactive),0.1% (inactive),-3.2% (inactive),-34.2% (inactive)
CCN(CC)C(=O)N[C@@H]1C=C2c3cccc4[nH]cc(c34)C[C@@H]2N(C)C1,0.6% (inactive),-0.6%,2.6% (inactive),8.2% (inactive),-8.2% (inactive),-1% (inactive),12.2% (inactive),-11.8% (inactive),-5.3% (inactive)
COCC(=O)N(c1c(C)cccc1C)C(C)C(=O)OC (configuration not stated),0.1% (inactive),0.5%,-1.7% (inactive),-0.7% (inactive),-6.8% (inactive),1.9% (inactive),-27% (inactive),1.1% (inactive),8.85% (inactive)
C1CN(P2(N3CC3)=NP(N3CC3)(N3CC3)=NP(N3CC3)(N3CC3)=N2)CCO1 (configuration not stated),-0.2% (inactive),0.7%,2.5% (inactive),8.1% (inactive),86.7% (active),-5.1% (inactive),30.4% (inactive),17.7% (active),5.5% (inactive)
O=C1OC(c2ccc(O)c(S(=O)(=O)O)c2)(c2ccc(O)c(S(=O)(=O)O)c2)c2c(Br)c(Br)c(Br)c(Br)c21,3.3% (inactive),4.7%,0.75% (inactive),22.6% (inactive),-6.3% (inactive),6.8% (inactive),-59% (inactive),84.5% (active),-56.3% (inactive)
C[N+]1(CCF)[C@@H]2CC[C@H]1CC(OC(=O)C(O)(c1ccccc1)c1ccccc1)C2 (some centres not stated),-2.1% (inactive),0.7%,-0.1% (inactive),4.8% (inactive),16.4% (inactive),4.4% (inactive),5.8% (inactive),-2% (active),-1.5% (inactive)
O=c1[nH]c2cc(Cl)ccc2n1C1CCNCC1,9.1% (inactive),19.6%,3.8% (inactive),1.8% (inactive),-3.4% (inactive),10.2% (inactive),29.9% (inactive),10.3% (inactive),12.5% (inactive)
CC[N+]1(CC)CCC(OC(=O)C(O)(c2ccccc2)c2ccccc2)C1 (configuration not stated),-0.2% (inactive),-1.8%,3.25% (inactive),4.8% (inactive),1.2% (inactive),2.4% (inactive),4.2% (inactive),-12.8% (inactive),-6.4% (inactive)
CN1CCC(N(Cc2ccccc2)c2ccccc2)CC1,0.1% (inactive),-3%,14.1% (inactive),24.8% (inactive),-0.1% (inactive),14.3% (inactive),41.7% (inactive),48.7% (inactive),23.2% (inactive)
CCN(CC)N(O)N=O,-1.2% (inactive),0.7%,-0.3% (inactive),2.3% (inactive),-3.9% (inactive),-1.7% (inactive),-0.1% (inactive),-1.2% (inactive),-7.7% (inactive)
C[C@]12CC[C@H]3[C@@H](CC=C4C[C@@H](O)CC[C@@]43C)[C@@H]1CC[C@@H]2O,2.9% (inactive),-0.3%,-1% (inactive),3.75% (inactive),-14.6% (inactive),-6% (inactive),5.2% (inactive),28.6% (inactive),1.05% (inactive)
CC(C)(C)NCC(O)c1cc(Cl)c(N)c(C(F)(F)F)c1 (configuration not stated),0.4% (inactive),1%,-1.6% (inactive),-16.8% (inactive),-0.3% (inactive),-2.3% (inactive),10.6% (inactive),5.9% (inactive),-1.7% (inactive)
CCCCNCC(O)c1ccc(O)cc1 (configuration not stated),-0.1% (inactive),3.1%,2.3% (inactive),0.3% (inactive),16.9% (inactive),-2.1% (inactive),8% (inactive),-1.7% (inactive),-9.2% (inactive)
O=[N+]([O-])c1cc(I)c(O)c(I)c1,18.4% (inactive),0.7%,5.5% (inactive),95% (active),106% (active),-1% (inactive),93% (active),101% (active),98.8% (active)
O=C1OC(CCN2CCCCC2)OC1(c1ccccc1)c1ccccc1 (configuration not stated),15% (inactive),0.5%,5.9% (inactive),0.7% (inactive),6% (inactive),4.4% (inactive),1.1% (inactive),15% (inactive),92.8% (active)
CN1C2CCC(C)(C)C1CC(OC(=O)C(O)(c1cccs1)c1cccs1)C2 (configuration not stated),-1.7% (inactive),-0.6%,5.6% (inactive),8% (inactive),4.7% (inactive),-0.7% (inactive),27.8% (inactive),37.2% (inactive),27.7% (inactive)
O=C(O)COc1ccccc1,1.6% (inactive),0.3%,-2.7% (inactive),-4.9% (inactive),-5.1% (inactive),0.4% (inactive),-0.7% (inactive),-15.1% (inactive),-15.4% (inactive)
CC(C)(C)c1cc(O)ccc1O,2.1% (inactive),2.2%,0% (inactive),11.8% (inactive),50.3% (active),-1% (inactive),-45.9% (inactive),17.3% (inactive),-12% (inactive)
CCS(=O)(=O)C(C)(C)S(=O)(=O)CC,-0.7% (inactive),1.4%,-0.1% (inactive),2.1% (inactive),-6.6% (inactive),-1.4% (inactive),-17.9% (inactive),-3.1% (inactive),-0.85% (inactive)
COc1cc(CC#N)cc(OC)c1OC,0% (inactive),1.2%,2.2% (inactive),2.6% (inactive),36.1% (inactive),4.1% (inactive),22.6% (inactive),15.5% (inactive),-1.6% (inactive)
